In the library only some 3.5% were active in any assay of this set; here they are far more common.
FBW7 act: human FBW7 E3 ligase activation, primary screen; actives 0.13% (n = 650,000); AlphaScreen FBW7–phospho-cyclin E peptide binding, activator screen; Q969H0; AID 1259310; normalized activity (activation), % at 26.1 µM; in the data active = normalized activity above about 1.9%;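 note: purified mutant Fbw7 with reduced substrate affinity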
MITF inh: human MITF inhibition, primary screen; O75030; AlphaScreen MITF homodimerization, bead proximity signal; inhibition, % at 2.6 µM; actives 0.91% (n = 650,000); AID 1259374; in the data active = inhibition above about 50%;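 note: 0% = vehicle wells with protein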
TEAD-YAP inh: TEAD-YAP interaction inhibition; HEK-TIYL cells, TEAD-Gal4/YAP UAS-luciferase luminescence; inhibition, % at 9.12 µM; actives 1.4% (n = 640,000); AID 1259422; in the data active = inhibition above about 32%;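 note: 0% = median of test compound wells and 100% = reference inhibitor wells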
GPR151 ag: activators of human GPR151; AID 1508602; PathHunter beta-arrestin GPR151 cells, luminescence; actives 1% (n = 650,000); Q8TDV0; activation, % at 11.2 µM; in the data active = activation above about 4.9%;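 note: 0% = median of compound wells and 100% = cells with positive control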
Target sequence (Q8TDV0 whole entry, looked up): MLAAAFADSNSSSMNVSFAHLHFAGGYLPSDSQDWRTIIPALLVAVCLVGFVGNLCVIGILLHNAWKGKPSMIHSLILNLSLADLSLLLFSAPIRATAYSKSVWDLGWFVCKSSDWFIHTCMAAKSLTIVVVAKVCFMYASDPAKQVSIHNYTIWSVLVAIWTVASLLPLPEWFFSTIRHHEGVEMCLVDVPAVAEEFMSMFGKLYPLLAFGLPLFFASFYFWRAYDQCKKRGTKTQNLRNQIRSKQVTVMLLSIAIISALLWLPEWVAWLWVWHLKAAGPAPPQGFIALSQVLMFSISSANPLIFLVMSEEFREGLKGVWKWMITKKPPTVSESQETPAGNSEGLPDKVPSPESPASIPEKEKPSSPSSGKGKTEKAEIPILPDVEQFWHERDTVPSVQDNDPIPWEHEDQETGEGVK
Active calls of the source: *.

SMILES	FBW7 act	MITF inh	TEAD-YAP inh	GPR151 ag
CC(C)n1cnc2c(Nc3ccc4c(c3)OCO4)nc(Nc3nccc4ccccc34)nc21	0	5	36*	-1
Cc1ccc(OCCCCn2cncn2)c(I)c1	0	-19	-30	1
COc1ccc(CCN(C)C(=O)CC2(c3ccccc3F)CC(=O)N(C)C2=O)cc1OC (stereo not given)	0	1	-26	0
COCCCN1C(=O)c2[nH]nc(-c3ccccc3O)c2C1c1cccc(Cl)c1 (stereo not given)	0	9	36*	1
CN1C/C(=C\c2ccncc2)C(=O)/C(=C/c2ccncc2)C1	0	8	95*	0
CC(C)C(=O)Nc1cccc(C(=O)Nc2cccc(O)c2)c1	1	14	59*	-2
O=C(Nc1cccc(OC(=O)c2ccc(Cl)cc2)c1)c1ccc([N+](=O)[O-])cc1	0	-14	32*	1
O=C(CSc1nc2ccccc2o1)Nc1ccccc1Cl	0	3	-41	-1
Cn1cnnc1-c1ccc(Nc2nccc(-c3cccc(Nc4ccccc4)c3)n2)cc1	1	9	2	-2
CCOc1nc(C)ccc1-c1noc(-c2cccs2)n1	0	14	-23	3
NC(=O)c1ccc(-c2nc(Nc3ccc(N4CCOCC4)cc3)c3ncn(Cc4ccc(C(F)(F)F)cc4)c3n2)cc1	0	-6	6	0
COc1ccc(Cl)c(Cn2c(NC3CCCCC3)nc3c2c(=O)n(C)c(=O)n3C)c1	0	3	8	-1
CCc1ccc(CN2CCC(C(=O)N3CCN(CC)CC3)CC2)cc1	0	45	-3	0
Cc1cc(=O)[nH]c(N/N=C/c2cc(Br)cc(Br)c2O)n1	0	6	4	0
COc1ccc(CCNC(=O)c2sc3nc(C)[nH]c(=O)c3c2C)cc1OC	0	12	-10	-1
Oc1ccc(Nc2nc3nonc3nc2Nc2cccc(Br)c2)cc1	0	12	45*	4
Cc1cc(C)nc(/N=C(\N)Nc2cccc(OCc3ccccc3)c2)n1	0	7	50*	1
Cc1ccc(NC(=O)Nc2nnc(COc3ccc(Br)cc3)s2)cc1	0	9	-1	-1
CC(=O)/C=C/c1ccc(OCc2ccccc2)cc1	0	8	44*	-5
CS(=O)(=O)Nc1cccc(-c2ccnc(Nc3cccc(S(N)(=O)=O)c3)n2)c1	0	7	91*	4
Cc1cc(C)n(CCNC2CCN(c3cccc(NC(=O)CC4CCCC4)c3)CC2)n1	0	-8	42*	-1
COC(=O)Nc1c(Cl)nsc1S(=O)(=O)Cc1ccccc1	0	-1	14	1
S=c1[nH]nc(-c2ccc(Br)o2)n1Cc1ccccc1	0	7	4	1
O=C(NCCOc1ccccc1)c1cnc(N2CCC(N3CCOCC3)CC2)s1	0	4	-31	0
COc1ccc(Br)cc1C1NC(C(=O)O)CS1 (stereo not given)	0	-15	-2	2
SMILES	FBW7 act	MITF inh	TEAD-YAP inh	GPR151 ag
COCCn1c(C)cc(C2=NNC(=Nc3ccc(C)cc3)SC2)c1C	0	-5	-3	0
Cc1cc2c(cc1C)C(c1ccccc1C)CC(=O)N2 (stereo not given)	0	5	6	0
Oc1ccc2oc(-c3ccccc3)nc2c1	0	7	49*	-3
CN(C)c1ccc(C(=C2C=CC(=[N+](C)C)C=C2)c2ccc(N(C)C)cc2)cc1	-1	92*	89*	2
Cc1ccc(S(=O)(=O)Nc2ccccc2C(=O)Nc2nc(-c3ccc(Br)cc3)cs2)cc1	0	-8	38*	2
CS(=O)(=O)N(CC(=O)Nc1cccc(Cl)c1)c1ccccc1	0	2	4	1
Nc1cccc(-c2nc3ccc(N)cc3[nH]2)c1	0	2	-9	-8
O=C(O)c1cccc2[nH]c(C(F)(F)F)nc12	0	16	12	1
Cn1c(CCNC(=O)CCc2nnc(Cc3c[nH]c4ccccc34)o2)nc2ccccc21	0	9	2	0
O=C(Nc1onc2c1CCCC2)c1ccc2c(c1)OCO2	0	6	65*	-9
CCC(=O)NC(c1ccc(C)cc1)c1ccc2cccnc2c1O (stereo not given)	-1	28	88*	-1
Cc1ccc(S(=O)(=O)N(CC(=O)NCCc2ccc(F)cc2)c2ccccc2C)cc1	0	-4	-4	-1
CCC(=O)NC(Nc1ccc(OC(F)(F)F)cc1)(C(=O)OC)C(F)(F)F (stereo not given)	0	6	7	-2
CC(C)(C)Nc1ncnc2c1cnn2-c1ccc(Cl)cc1	0	4	51*	3
COC(=O)c1ccc(Nc2nc(NCc3ccco3)c3ccccc3n2)cc1	0	-12	75*	-6
CC(=O)N1CC(C)Sc2cc(S(=O)(=O)N3CCCCC3)ccc21 (stereo not given)	0	5	5	2
NC(=O)c1ccc(-c2nc(Nc3ccc(N4CCOCC4)cc3)c3[nH]cnc3n2)cc1	0	-2	73*	1
COc1ccc(C2NC(=O)NC(C)=C2C(=O)Nc2ccc(Br)cc2)cc1 (stereo not given)	1	5	47*	-1
CCOC(=O)c1oc2c(O)c(O)ccc2c(=O)c1-c1nncn1-c1ccccc1	-1	82*	1	0
Cc1cc2nc(-c3cccc(NC(=S)NC(=O)c4ccco4)c3)oc2cc1C	1	10	47*	-1
COCCNC(=O)c1noc2c1COc1ccccc1-2	0	11	-51	0
COCc1ccc(-c2ccc(OC3CCNCC3)cc2)cc1	0	-5	38*	0
CC1CCCC(C)N1C(=O)Cn1c(SCC(=O)NC(C)(C)C)nc2ccccc21 (stereo not given)	0	4	6	0
COCCCNc1ncnc2scc(-c3ccccc3)c12	0	2	59*	2
COc1ccc(-c2nccc(Nc3cc(OC)c(OC)c(OC)c3)n2)cn1	0	5	60*	0
SMILES	FBW7 act	MITF inh	TEAD-YAP inh	GPR151 ag
O=C(COC(=O)COc1ccccc1)Nc1ccc(F)c(F)c1F	0	11	0	0
COC(=O)c1cccc2c1NC(C(=O)O)C1CC=CC21 (stereo not given)	0	76*	6	0
CC(C)(C)c1cc(Cl)ccc1OCCCN1CCOCC1	0	-9	-2	1
Cc1n[nH]c(=O)nc1N/N=C/c1ccc(N(C)C)cc1	0	10	55*	-7
O=[N+]([O-])c1ccc(Br)c2ccncc12	0	19	62*	4
Cc1ccc(C2C3C(=O)N(c4ccc(C)cc4C)C(=O)C3N3CCCN23)cc1 (stereo not given)	0	-1	-2	1
O=C(/C=C/c1ccccc1)Nc1c(Cl)cccc1Cl	0	0	-7	0
c1ccc(-c2cnc3ccc(NC4CCOCC4)nn23)cc1	-1	-5	23	0
Cn1/c(=N\N=C/c2ccc(O)cc2)sc2ccccc21	1.9*	10	-22	2
COc1ccc(C=Nc2ccccc2C(N)=O)c2ccccc12	0	24	60*	0

Source: PubChem BioAssay (The Scripps Research Institute Molecular Screening Center)
